# This is a sample that favours compounds with a hit; in the whole collection about 9% have one here.
# JMJD2A Tudor inh = inhibitors of human JMJD2A Tudor domain | O75164 | AlphaScreen JMJD2A-Tudor / H3K4me3 peptide binding | Potency, µM (doses to about 114 µM), for inactives: top-dose activity change, negative = inhibition, actives largely listed as inhibitors | hit rate 4.4% among 390,000 | AID 504339; further: on the % scale 0 is the no-effect control and ±100 the full control effect; nearly all actives have a fitted effect of over 50% in size
# HP1b chromo inh = inhibitors of HP1-beta chromodomain binding to methylated histone tails. hit rate 0.56% among 390,000. AlphaScreen HP1-beta / biotin-H3K9me3 peptide binding. AID 540317. Potency, µM (highest dose often 114 µM), inactives show at the highest dose activity change, negative = inhibition, most hits filed as inhibitors. P83916; further: nearly all actives have a fitted effect of over 70% in size
#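 HP1-beta protein (50 nM final) preincubated 30 min at room temperature with biotinylated H3(1-18)K9me3 peptide (50 nM) in PBS pH 7.4, 0.01% Tween-20, then compound added for 30 min. AlphaScreen streptavidin donor/nickel chelate acceptor beads (10 ug/mL final), 30 min dark, luminescence read.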
# BAZ2B block = BAZ2B (human) inhibition; AID 504333; hit rate 4.4% among 360,000; Q9UIF8; AlphaScreen BAZ2B-H3K14Ac peptide displacement; Potency, µM (doses to about 114 µM), for the others: at the top dose activity change, negative = inhibition, most hits filed as inhibitors; further: on the % scale 0 is the no-effect control and ±100 the full control effect; nearly all actives have a fitted effect of over 60% in size
#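 AlphaScreen displacement: compounds (up to 110uM) incubated 30 min at room temperature with a preformed 50 nM BAZ2B/50 nM biotinylated H3K14Ac peptide complex in PBS pH 7.4 with Tween-20. Donor and acceptor beads at 10 ug/mL final added, 20 min light-protected before reading.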
# G9a inh = blocks human histone lysine methyltransferase G9a; AID 504332; hit rate 8.8% among 350,000; Potency, µM (highest dose often 102 µM), for inactives: at the top dose activity, negative = inhibition, hits mostly inhibitors; Q96KQ7; G9a H3K9 monomethylation, AlphaScreen, 2 h; further: on the % scale 0 is the no-effect control and ±100 the full control effect; nearly all actives have a fitted effect of over 75% in size
#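 Step 1: enzyme (final 20 nM) with compound, 15 min RT. Step 2: substrate peptide 500 nM and SAM 20 uM, 2 h RT. Step 3: anti-H3K9me1 antibody and AlphaScreen beads, 10 min, then plate read.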
# ALOX12 inh = ALOX12 (human) lipoxygenase inhibition. purified 12hLO, xylenol orange hydroperoxide absorbance. P18054. Potency, µM (doses to about 108 µM), for the others: at the highest dose activity change, negative = inhibition, most hits filed as inhibitors. hit rate 1.1% among 580,000; further: on the % scale 0 is the no-effect control and ±100 the full control effect
#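 Purified human 12hLO (150 nM final) in 25 mM Hepes, 0.01% Triton X-100, pH 7.0 was preincubated 15 min at room temperature with compound. Then 40 uM arachidonic acid was added, 30 min. Hydroperoxide was read by Fe-XO absorbance ratio 573/405 nm.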
# PLK1 PBD block = inhibitors of human PLK1 polo-box domain binding; P53350; Plk1 PBD binding of FITC phosphopeptide, fluorescence polarization; Potency, µM, inactives show max response, negative = inhibition, hits mostly inhibitors; hit rate 2.8% among 360,000; further: series mostly up to about 57 µM; on the % scale 0 is the no-effect control and ±100 the full control effect; nearly all actives have a fitted effect of over 65% in size
# Numbers without * were called inactive; i = inactive; ? = inconclusive; nt = not tested or not shown; [ ] = dose if it differs, or a comment. The call rests on the fitted dose curve; in most records, active means well fitted curve in the direction sought with a large enough effect; inconclusive means small, poorly fitted or top-dose-only effect, or another doubt; inactive means no such curve, though single readings can be large; an effect the other way counts as inactive or inconclusive. Potency means the concentration at half of the fitted maximal effect.
SMILES,JMJD2A Tudor inh,HP1b chromo inh,BAZ2B block,G9a inh,ALOX12 inh,PLK1 PBD block
Cn1c(SCC(=O)N2CCN(c3ccccc3)CC2)nnc1-c1ccco1,-15%,34%,-26%,28%,-29%,-6%
O=C(O)CSc1nnc(NC(=O)c2ccc3c(c2)OCO3)s1,-10%,35%,-38%,-25%,?,-7%
Cc1nc(SCC(=O)Nc2ccc(N3CCOCC3)cc2)nc(C)c1C,-13%,27%,-33%,40µM*,4%,-14%
COc1ccc(NC(=O)COc2ccc(/C=C/c3cccc[n+]3C)cc2OC)cc1,-9%,10%,-15%,9%,?,-1%
COc1ccccc1-c1nc2ccccc2n(CC(C)C)c1=O,nt,nt,nt,nt,?,24µM*
COc1ccccc1N1C(=O)c2ccccc2NC1c1ccncc1 (stereo unspecified),5%,30%,-4%,-30%,7%,-2%
Cc1ccc(CNC(=O)COC(=O)c2ccc(S(=O)(=O)N3CCCC3)cc2)cc1,-8%,17%,4%,-7%[59 µM],73%,3%
O=C(NC(=S)Nc1ccc(N2CCCCC2)c(Cl)c1)c1ccc2c(c1)OCCO2,?,-19%,?,-43%[12.7 µM],22µM*,-3%
CSc1ccccc1NC(=O)CN1C(=O)C2CC=CCC2C1=O (stereo unspecified),2%,36%,4%,-3%[0.501 µM],?,0%
COc1ccc2nc(/C=N/NC(=O)CCNC(=O)OC(C)(C)C)ccc2c1,-24%,13%,-15%,32µM*,?,4%
Cc1cccc(N=Nc2c(C)nn(-c3ccccc3)c2N)c1C,25µM*,?,18µM*,10µM*,-19%,6%
Cc1ccccc1C(=O)NCC(=O)NNC(=S)NC(=O)c1ccccc1,-6%[57.1 µM],22%,-4%,1.1µM*,-29%,?
COc1ccc(/C=N/Nc2nc3ccccc3s2)cc1O,-27%,13%,1%,?,-7%,-10%
CC(C)CC(=O)NC1CC(=O)N(c2ccc3c(c2)OCCO3)C1 (stereo unspecified),100µM*,-22%,-8%,-2%[59 µM],-16%,nt
CNC(=S)N1N=C(c2ccccc2)CC1c1ccc(OC)c(OC)c1 (stereo unspecified),-25%,5%,-10%,14%[59 µM],5%,-5%
O=C(O)c1cccc(NC2=C(n3nnc4ccccc43)C(=O)c3ccccc3C2=O)c1,-4%,32%,?,nt,2%,-1%
N#Cc1c(-c2ccccc2)cc(-c2ccccc2)nc1SCC(=O)Nc1ccc(Cl)cc1,7%,43%,12%,?,-14%,nt
O=C(OC(C(=O)Nc1ccc(Cl)cc1C(F)(F)F)c1ccccc1)c1c(Cl)cccc1Cl (stereo unspecified),-23%[57.1 µM],?,8%,-1%[59 µM],1%,30µM*
O=c1[nH]nc2n1CCN(Cc1cc(F)c(F)c(F)c1)CC2,nt,nt,nt,nt,52%,nt
c1ccc(-c2nc(N3CCCCC3)c3ccccc3n2)nc1,nt,nt,nt,nt,-53%,nt
COc1ccc(C(=O)/C=C2\C(=O)Nc3ccc(Br)cc32)cc1,?,-12%,nt,nt,?,?
CC(C)CCNC(=S)Nc1ccccn1,-13%,24%,-13%,1µM*,?,-6%
CC1CCC(=O)N(CCOc2ccccc2)CC1 (stereo unspecified),?,9%,8%,-32%,0%,27µM*
NC(N)=N/N=C/c1cccc([N+](=O)[O-])c1O,-20%,2%,?,?,-14%,-3%
Cc1ccc(/C=C2\SC(=S)N(CCCC(=O)Nc3ccccn3)C2=O)cc1,?,-11%,?,71µM*,?,-7%
COC1=CC(=O)C=C(OC)C1=O,-16%,?,nt,?,-29%,6µM*
O=C(c1cc(-c2ccco2)on1)N1CCc2ccccc2C1,50µM*,-16%,25µM*,11µM*,18µM*,?

# Bioassay records (PubChem BioAssay)
